Rev-erbA mod: modulates human Rev-erb alpha binding to DNA; 0.79% of 370,000 active; P20393; activity, % at 10 µM; Rev-erbα–FITC-DNA binding, fluorescence polarization, 90 min; AID 1259318;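 active = activity above about 14%, limit read from the data; passing the limit was not always enough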;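 note: 0% = DMSO wells with 35 nM protein and 100% = DMSO wells with 750 nM protein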
DAX1 inh-1: inhibitors of human orphan nuclear receptor DAX1 (NR0B1). P51843. HEK293 Gal4-DAX1 luciferase reporter, luminescence. inhibition, % at 6.75 µM. 0.99% of 340,000 active. AID 504766;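 active = inhibition above the mean over all tested compounds plus 3 SD, cut at about 4.2% in these data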;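 note: 0% = DAX1-transfected cells with DMSO and 100% = empty-vector control cells with DMSO; inhibition shows as a rise in luminescence from relieved DAX1 repression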
Target sequence (P51843 207-470 limits assumed): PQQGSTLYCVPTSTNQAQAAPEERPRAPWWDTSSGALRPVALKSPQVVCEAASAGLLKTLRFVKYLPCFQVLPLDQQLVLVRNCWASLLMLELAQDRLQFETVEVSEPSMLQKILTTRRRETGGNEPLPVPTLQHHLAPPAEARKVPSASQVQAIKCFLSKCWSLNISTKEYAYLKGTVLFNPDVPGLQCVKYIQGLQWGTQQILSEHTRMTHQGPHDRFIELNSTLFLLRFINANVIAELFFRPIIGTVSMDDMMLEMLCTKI
ssDAF12 agonist: activates DAF-12 receptor from parasite S. stercoralis. activation, % at 6.8 µM. HEK293 ssDAF-12/GRIP1 lit1-tk-luc reporter, luminescence; % of 3 µM dafachronic acid response. 1% of 370,000 active;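 active = activation above the mean over all tested compounds plus 3 SD, cut at about 0.9% in these data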;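 note: 0% = DMSO-only wells and 100% = 3 µM delta7-dafachronic acid wells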
DAX1 inh-2: DAX1 (NR0B1) inhibition, primary screen. HEK293T StAR-luciferase reporter, SF-1/DAX-1 repression relief. 1.1% of 370,000 active. AID 652010. inhibition, % at 6.8 µM;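 active = inhibition above the mean over all tested compounds plus 3 SD, cut at about 3.6% in these data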;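 note: 0% = DAX-1 cells with DMSO and 100% = cells lacking DAX-1 with DMSO; higher inhibition means more luminescence from relief of DAX-1 repression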
hcDAF12 agonist: activators of H. contortus DAF-12 nuclear receptor; AID 652067; activation, % at 6.8 µM; 1.4% of 370,000 active; HEK293 hcDAF-12 lit1-tk-luc reporter, luminescence; 0% DMSO, 100% Δ7-dafachronic acid;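 active = activation above the mean of all tested compounds plus 3 SD, cut at about 5.5% in these data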;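 note: 100% = response to 3 µM Δ7-dafachronic acid high control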
hgDAF12 agonist: activates the H. glycines DAF-12 receptor ligand-binding domain | 1.8% of 370,000 active | AID 687014 | HEK293 GAL4-hgDAF12 UAS-luciferase reporter, agonist luminescence; normalized to butyrate control | activation, % at 6.8 µM;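 active = activation above a cutoff set at the mean of all screened compounds plus 3 SD, cut at about 10% in these data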;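 note: 0% = DMSO wells and 100% = sodium butyrate wells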
hgDAF12 conf: confirmation of H. glycines DAF-12 agonists; 80% of 3,300 active; shares compounds with hgDAF12 agonist; HEK293 GAL4-hgDAF12 luciferase reporter, agonist mode; percent of butyrate response; AID 743050; activation, % at 6.8 µM;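 active = mean activation over triplicate wells above the hit cutoff derived from the earlier primary screen, cut at about 11% in these data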;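 note: 0% = DMSO low control and 100% = 2 mM sodium butyrate high control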
LXR ag 2: counter-screen for DAF-12 agonists: agonists of human LXR-beta; 3,300 tested, under 10 active; shares compounds with hgDAF12 agonist; activation, % at 6.8 µM; HEK293 Gal4-LXR luciferase reporter, 24 h;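 active = mean activation of the triplicate above a set limit carried over from the primary screen, none filed active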
* marks the source's active call; other numbers are inactive results; / = not tested or not shown. Most compounds without a hit are left out; they make up all but 4.8% or so of the library.

SMILES | Rev-erbA mod | DAX1 inh-1 | ssDAF12 agonist | DAX1 inh-2 | hcDAF12 agonist | hgDAF12 agonist | hgDAF12 conf | LXR ag 2
NS(=O)(=O)c1ccc(CCNc2ccn3nc(-c4ccccc4)cc3n2)cc1 | 0 | / | -1 | -3 | 0 | 6 | / | /
COc1ccc(NC(=S)c2ccccc2)cc1 | 4 | 1 | -1 | 2 | 1 | 8 | / | /
COc1ccc(S[C@]2(C(=O)N3CCCC3)CC(=O)N(C(=O)c3ccccc3)[C@@H]2c2ccc(OC)cc2)cc1 | 1 | / | -1 | -1 | 2 | 2 | / | /
O=C(Nc1ccc2oc(-c3ccccc3)nc2c1)C1CCCO1 (stereo not drawn) | 3 | 4 | 1.2* | 3 | 5 | 28* | 15* | 1
N/C(=N\N=C\c1ccc(O)c(O)c1)c1nonc1N | 5 | 3 | 0 | 1 | 2 | 15* | 6 | 0
Cc1ccc(NC2=Nc3ccccc3CC2)cc1 | 4 | 0 | 1 | 2 | 6.3* | 14* | 17* | 1
CC(=O)Nc1cc(F)c2c(c1F)Cc1cc(F)ccc1-2 | 2 | 3 | 0 | 2 | 3 | 16* | 12* | 0
c1ccc(N2CCN(Cc3ccc4c(c3)OCO4)CC2)nc1 | 2 | / | 0 | 0 | 3 | -1 | / | /
CN(C)CCSc1nnc(-c2ccccc2)o1 | 4 | 2 | 0 | 1 | 2 | 4 | / | /
O=C(NCCCc1ccccc1)OC1CC2CC1[C@H]1CCCCN1C2 (stereo partly drawn) | -5 | / | -1 | 1 | 1 | -1 | / | /
CCCSc1nn2c(=O)c3ccccc3nc2s1 | 7 | 0 | -1 | 3 | 4 | 15* | 16* | 1
c1ccc(CSc2ncn(-c3ccccc3)n2)cc1 | 1 | 5.0* | 0 | 2 | 5 | 14* | 19* | 1
CCOc1ccc(-n2c(SCC(=O)Nc3ccc(S(=O)(=O)Nc4nccs4)cc3)nnc2-c2ccncc2)cc1 | 1 | / | -1 | 0 | 1 | -2 | / | /
N#C/C(=C\c1ccc(OCc2cccc(C(=O)O)c2)cc1)C(=O)NCc1ccco1 | 4 | -1 | -1 | 3.8* | 2 | 15* | 18* | 1
COc1ccccc1NC(=S)NC(=O)/C=C/c1ccco1 | 4 | 1 | 0 | 0 | 1 | 2 | / | /
COc1ccc(NC(=O)Nc2nc3c(s2)CCCC3)cc1 | -6 | 3 | 0 | 3 | 4 | 19* | 16* | 1
COC(=O)c1cc(Cl)c(NC(=O)c2ccc(C(C)(C)C)cc2)cc1OC | -4 | 0 | -2 | 0 | -2 | 0 | / | /
COc1ccc(-c2ccc(C(=O)C3CC3)cc2)cc1 | 5 | 2 | 0 | 2 | 3 | 15* | 20* | 1
C/C(N)=C(/C#N)C(=O)CSc1nnc(Nc2ccccc2)s1 | 0 | 1 | -1 | 2 | 3 | 15* | 10 | 0
CCOC(=O)c1c(C)nc2sc(C(N)=O)c(N)c2c1-c1ccc(OC)cc1 | 2 | -1 | -2 | -1 | -4 | 0 | / | /
Cc1cc2nc[nH]c2cc1[N+](=O)[O-] | 4 | -1 | -1 | 0 | -2 | 0 | / | /
COC(=O)[C@]12C[C@H](CC(=O)NCC3CCCCC3)C(=O)N(CCc3ccc(OC)c(OC)c3)C1=C[C@H](C(C)C)O[C@@H]2C1CC1 | 1 | / | -1 | 1 | -2 | 1 | / | /
CCOC(=O)[C@]12CCCCC/C=C\1N(CCc1ccc(Cl)cc1)C(=O)[C@H]2CC(=O)NCCc1ccccc1OC | 8 | / | -1 | -3 | -3 | -6 | / | /
COc1ccc(C(O)c2nc(-c3cccc(C(=O)O)c3)cs2)cc1 (stereo not drawn) | 4 | / | -1 | 2 | 0 | 2 | / | /
O=C(NCc1ccco1)c1cc(-c2ccc(F)cc2)on1 | -2 | 2 | -1 | 2 | 2 | 17* | 15* | 0
SMILES | Rev-erbA mod | DAX1 inh-1 | ssDAF12 agonist | DAX1 inh-2 | hcDAF12 agonist | hgDAF12 agonist | hgDAF12 conf | LXR ag 2
S=C(Nc1ccc(Cl)c(Cl)c1)Nc1nnc(-c2ccncc2)s1 | -24 | / | -1 | / | 0 | 1 | / | /
N#Cc1cccc(NC(=O)CSc2nnc(-c3n[nH]c4ccccc34)o2)c1 | -5 | 1 | 0 | -1 | 1 | 15* | 10 | 0
CC(C)CSc1nnc2c(n1)[nH]c1ccccc12 | -16 | 2 | 1.2* | 4.0* | 6.4* | 14* | 12* | 1
COC(=O)C1CCCN(C(=O)C2CCN(S(=O)(=O)c3cccs3)CC2)C1 (stereo not drawn) | 0 | / | -2 | 0 | -3 | -1 | / | /
CCOC(=O)COc1ccccc1C(=O)c1cnn(-c2ccccc2)c1 | 4 | 0 | 0 | 0 | 4 | 14* | 5 | 0
NCCCC(C(=O)O)N(C(=O)OCc1ccccc1)C(=O)OCc1ccccc1 (stereo not drawn) | 3 | / | -1 | 0 | -1 | 2 | / | /
CC(=O)c1c(C)oc2c1cc(O)c1ccccc12 | 1 | 1 | -1 | 0 | 0 | 0 | / | /
Cc1ccc(CN2CCCCC(NC(=O)c3cccc(F)c3)C2=O)cc1 (stereo not drawn) | 1 | / | -1 | 0 | -2 | -1 | / | /
C=CCSc1nnc(-c2ccc(Cl)cc2Cl)o1 | 1 | 2 | 0 | 3 | 4 | 14* | 14* | 1
CC(C)C(=O)Nc1c(-c2ccccc2)c(=O)c2ccccc2n1C | 0 | 1 | -2 | 0 | 2 | 0 | / | /
Cc1cccc(/C(N)=N/OC(=O)c2cccnc2)c1 | 0 | 2 | 1.1* | 3 | 5 | 20* | 11* | 1
COc1cccc(CNC(=O)[C@H]2CCCN2C(=O)[C@H]2CCCN2C(=O)N2CCCCC2)c1 | -8 | / | 0 | 0 | -1 | 2 | / | /
O=C(Nc1cccc([N+](=O)[O-])c1)c1[nH]ncc1Cl | 2 | 0 | -1 | 1 | 4 | 14* | 9 | 1
O=C(Nc1cccnc1)c1cc2cc(Br)ccc2o1 | 3 | 6.6* | 0 | 2 | 5 | 14* | 14* | 1
CCCc1nc2ccc(C)cn2c1Cc1ccc(C)cc1 | 0 | / | 0 | 1 | 5 | 14* | 9 | 0
Nc1ccccc1NC(=O)c1ccccc1 | -1 | 7.4* | -1 | 4.3* | 2 | 27* | 51* | 0
CC(=O)Nc1ccc(C=NNc2ccc(S(=O)(=O)Nc3ccccc3C(=O)O)cc2[N+](=O)[O-])cc1 | -5 | 1 | -1 | 0 | 0 | -1 | / | /
Cc1ccc(-c2nc3ccccc3s2)cc1NC(=S)NC(=O)/C=C/c1ccco1 | -5 | 1 | 0 | 2 | 3 | 6 | / | /

Screening results deposited in PubChem BioAssay by several laboratories.
